Experimental data as given in PubChem BioAssay AID777 (Sanford-Burnham Center for Chemical Genomics, 2007).
The campaign covered roughly 96,000 compounds. About 19,000 (20%) were called active.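 Rule for the calls: active = blocking of liver enzyme CYP2C9 beyond about 50% at 5 µM (limit read from the data); inactive = the rest.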 A selection follows.

target: Cytochrome P450 2C9 (Homo sapiens) (UniProt P11712); assay: blockers of cytochrome P450 2C9 activity – biochemical, luminescence, ADME assay, primary screen (AID 777); conditions: CYP2C9 Supersomes, luciferin-H conversion, at 5 µM, hits give high values
Sequence (P11712 whole entry, looked up): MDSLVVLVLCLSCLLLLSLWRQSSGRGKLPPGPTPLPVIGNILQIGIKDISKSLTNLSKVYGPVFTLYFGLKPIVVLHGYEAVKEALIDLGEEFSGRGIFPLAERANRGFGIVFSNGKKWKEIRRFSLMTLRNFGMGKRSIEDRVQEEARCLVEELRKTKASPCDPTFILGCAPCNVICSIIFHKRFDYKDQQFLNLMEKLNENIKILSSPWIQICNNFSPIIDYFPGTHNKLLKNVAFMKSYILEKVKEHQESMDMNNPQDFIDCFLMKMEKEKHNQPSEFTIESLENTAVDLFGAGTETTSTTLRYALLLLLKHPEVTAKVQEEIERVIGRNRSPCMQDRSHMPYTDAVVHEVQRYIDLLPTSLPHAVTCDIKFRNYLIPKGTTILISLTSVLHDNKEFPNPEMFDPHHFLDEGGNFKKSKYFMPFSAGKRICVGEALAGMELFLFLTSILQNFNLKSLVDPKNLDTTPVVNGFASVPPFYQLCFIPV

inhibition, active:
COc1cccc(-n2cc3c(c2-c2ccccc2)c(=O)n(C)c(=O)n3C)c1 64.6%
Cc1nn(-c2ccccn2)c2c1C(c1ccncc1)C1=C(CC(C)(C)CC1=O)N2 (configuration not stated) 79.7%
O=C(c1cccc(C(=O)N2CCN(c3ccc(F)cc3)CC2)c1)N1CCN(c2ccc(F)cc2)CC1 84.6%
COc1cccc2sc(Nc3nc(C)c(C(C)=O)s3)nc12 64.5%
CCS(=O)(=O)n1nc(-c2ccccc2)nc1SCc1ccccc1 87.9%
Cc1cc(N2CCN(S(=O)(=O)c3ccc(C)c(C)c3)CC2)c2ccccc2n1 89.9%
Cc1cc(=O)oc(C)c1C(=O)NCc1ccc(F)cc1 51.6%
CC(C)c1nc(N2CCOCC2)c(C#N)c2c1COC(C)(C)C2 61.7%
N#CC(=C1SC=CS1)c1nc(-c2ccccc2)cs1 52.9%
CCC(=O)Oc1cccc(C(=O)Nc2ccc(-c3nnc(-c4ccco4)o3)cc2)c1 53.3%
Cc1cc(C)n(-c2nc(SCC(=O)N3CCCC3)c3c4c(sc3n2)CCCC4)n1 78.8%
O=C(Nc1ccc2c(c1)OCCO2)c1ccc(Cl)c(S(=O)(=O)N2CCCCC2)c1 97.2%
C1=C(CCNc2ncnc3c2cnn3-c2ccccc2)CCCC1 62%
Cn1c(CC(=O)Nc2ccccc2)nnc1SCC(=O)c1ccccc1 76.5%
CN(C)S(=O)(=O)c1ccc(N2CCCC2)c(C(=O)NCc2ccccc2)c1 59.9%

inhibition, inactive:
COc1ccccc1NC(=O)/C=C/C(N)=O -19.3%
CC1CN(c2nc(-c3ccccc3)nnc2-c2ccccc2)CC(C)O1 (configuration not stated) 14.1%
CC(C)CC(=O)N/C(N)=N/c1nc2ccccc2s1 27.6%
CCN(CC)CCn1c2ccc(Cl)cc2c2nc(C)sc21 46.4%
CCN1C(=O)/C(=C2\SC(N3CCCCC3)=NC2=O)c2ccccc21 -20.1%
O=C(CS(=O)(=O)Cc1ccccc1)NCC1CCCO1 (configuration not stated) -17.4%
COc1ccc(C(=O)N2CCC(C(=O)Nc3cccc(C)c3)CC2)cc1OC 8.3%
CCCCOC(=O)CNc1nnc(SCC(=O)OCC)[nH]c1=O 1%
O=C1CN(C(=O)COC(=O)C2CC(=O)N(Cc3ccco3)C2)c2ccccc2N1 (configuration not stated) -13.2%
COc1cc2ccccc2cc1C(=O)Nc1ccc(S(=O)(=O)Nc2cc(C)on2)cc1 3.1%
CCOC(=O)N1CCN(C(=O)CSc2ccc(Cl)cc2)CC1 42.4%
CN(CC(=O)Nc1cccc2c1CCCC2)S(=O)(=O)c1ccc(Cl)cc1 -18.4%
COc1ccc(C2CC(c3ccc(C)cc3)Nc3nc(N)nn32)cc1 (configuration not stated) 27.3%
c1ccc2c(c1)C(=NC1CCCCC1)NC2=NC1CCCCC1 9.4%
Cc1ccc(C2CC(c3cccc(C)c3)n3nc(N)nc3N2)cc1 (configuration not stated) 11.1%
Cc1ccc2cccc(O)c2[n+]1[O-] 11.3%
Cn1c(=O)[nH]c(=O)c2c1nc(N1CCCCCC1)n2CC(=O)c1ccccc1 7.5%
COc1ccc(OCC(=O)N2CCOCC2)cc1 17.3%
COc1cc2[nH]c(=S)n(Cc3ccc(C)o3)c(=O)c2cc1OC -0.8%
Oc1ccccc1/C=N/n1c(-c2cccs2)n[nH]c1=S 0.5%
O=c1c2ccccc2nnn1CSc1nnnn1-c1ccccc1 -35.7%
CCNc1nc(SCCOc2ccccc2)nc(N(C)C)n1 -4.3%
O=S(=O)(NCc1ccccc1Cl)c1cnc[nH]1 28.8%
CCOC(=O)c1c(NC(=S)NC(=O)c2ccco2)sc2c1CCCC2 0.4%
CCOC(=O)Cc1csc(NC(NC(=O)OCC)(C(F)(F)F)C(F)(F)F)n1 22.3%
Cc1sc(NC(=S)NC(=O)c2cccs2)nc1-c1ccc(CC(C)C)cc1 14.4%
CSCC[C@H](NC(=O)NCCc1ccc(F)cc1)C(=O)O 14.5%
CCOc1c(Cl)cc(/C=N/O)cc1OC -30%
Cc1cccc(NC(=O)COc2ccc(Br)cc2C)n1 -11%
Cn1nc(-c2ccc(Cl)cc2)c2cc(C(=O)NCc3ccco3)sc21 43.4%
Cc1cc(-n2nc(C)cc2C)n2nc(C)c(-c3ccccc3)c2n1 25.1%
O=C(Nc1ccc(S(=O)(=O)N2CCCCC2)cc1)c1cnccn1 23.2%
c1ccc2c(c1)OCC(CNc1ncnc3nc[nH]c13)O2 (configuration not stated) 10.3%
COc1ccc2[nH]c(C)c(CCN(Cc3cccs3)C(=S)Nc3ccccc3OC)c2c1 43.2%
O=C(Cc1c(F)cccc1Cl)N1CCN(C(=O)c2ccco2)CC1 11.7%
O=c1c2ccccc2nc(CSc2nnnn2-c2ccccc2)n1-c1ccccc1 -6.4%
O=C(CSc1nnc(-c2cccs2)n1-c1ccccc1)N1CCN(C(=O)c2ccco2)CC1 23.6%
COc1ccc(Oc2c(Cl)cnn(-c3ccccc3)c2=O)cc1 18.9%
CCCc1cc(-c2n[nH]c(=S)n2Cc2ccccc2)cs1 38.6%
C[C@H](NC(=O)OC(C)(C)C)c1nnc(SCC(N)=O)o1 30.9%
CCN(CC)c1ccc2cc(C(=O)O)c(=O)oc2c1 -7.5%
O=C(NCCCCO)C(F)(F)C(F)(F)C(F)(F)C(=O)NCCCCO -24.7%
O=C(OCC(=O)N1CCN(C(=O)c2ccco2)CC1)c1ccccc1Cc1ccccc1 31.9%
Cc1ccc2nc(-c3ccccc3)cc(C(=O)O)c2c1 34.4%
COc1ccc(OCCCC(=O)Oc2ccc(OC)cc2)cc1 11.2%
Cc1nn(C(=O)c2ccoc2C)c(N)c1-c1ccccc1 26.4%
CCCNC(=O)c1ccc(Cl)c(Cl)c1 -10.8%
Cc1cc(C)cc(NC(=O)C2CCN(c3nc(C)cc(C)n3)CC2)c1 15.4%
O=C1c2cccnc2C(=O)N1Cc1cccs1 11.6%
CCCc1nnc(NC(=O)c2cccs2)s1 14.9%
COc1ccc(N2C(=O)CC(N3CCC(C(N)=O)CC3)C2=O)cc1 (configuration not stated) -20.9%
CCN(CC)C(=O)CSc1nnc(-c2cnccn2)n1-c1ccc(C)cc1 8.8%
